Measurements as given in ChEMBL document CHEMBL4303097 (2020).
Over roughly 1,500 compounds, “Inhibition index” has its median near 0.17; the highest 2% begin near 1.3. The list comes from a sample in which the highest values are over-represented; it also holds similar structures and randomly drawn compounds.

test system: SARS-CoV-2; assay: Inhibition of cell viability relative to arbidol control (inhibition index > 1 indicates higher activity) measured by fluorescence (OD590nm) in Vero E6 cells infected with SARS-CoV-2 (strain BavPat1) at MOI 0.002 after 72hrs; format: functional, Chlorocebus sabaeus, Vero C1008

| Compound | Inhibition index |
| --- | --- |
| Nc1c2ccccc2nc2ccccc12 [AMINACRINE] | -0.2464 |
| C[C@]12CCC(=O)C=C1CC[C@@H]1[C@@H]2[C@@H](O)C[C@@]2(C)[C@H]1CC[C@]2(O)C(=O)CO [HYDROCORTISONE] | 0.1194 |
| CC(O)C(=O)O.CCOc1ccc2nc3cc(N)ccc3c(N)c2c1 | 0.4974 |
| CC1(C)O[C@@H]2C[C@H]3[C@@H]4C[C@H](F)C5=CC(=O)C=C[C@]5(C)[C@H]4[C@@H](O)C[C@]3(C)[C@]2(C(=O)CO)O1 [FLUNISOLIDE] | 0.0848 |
| CC1(C)S[C@@H]2[C@H](NC(=O)[C@H](NC(=O)N3CCNC3=O)c3ccccc3)C(=O)N2[C@H]1C(=O)[O-].[Na+] [AZLOCILLIN SODIUM] | 0.01854 |
| CC(C)NCC(O)COc1cccc2[nH]c3ccccc3c12 (stereo not given) [CARAZOLOL] | 0.7194 |
| CN1CCN2c3ccccc3Cc3ccccc3C2C1.Cl (stereo not given) [MIANSERIN HYDROCHLORIDE] | 0.175 |
| CCCCOc1ccc(C(=O)CCN2CCCCC2)cc1.Cl [DYCLONINE HYDROCHLORIDE] | 1.119 |
| CC(C)NNC(=O)c1ccncc1.O=P(O)(O)O [IPRONIAZID PHOSPHATE] | 0.02671 |
| CNC(=C[N+](=O)[O-])NCCSCc1ccc(CN(C)C)o1.Cl [RANITIDINE HYDROCHLORIDE] | 0.09309 |
| CN(C)CCCSC(=N)N.Cl.Cl | 1.382 |
| CCC(=O)O[C@]1(C(=O)SCF)[C@H](C)C[C@H]2[C@@H]3C[C@H](F)C4=CC(=O)C=C[C@]4(C)[C@@]3(F)[C@@H](O)C[C@@]21C [FLUTICASONE PROPIONATE] | 0.5757 |
| Cc1cc(/C=C/c2ccc3cc(N(C)C)ccc3[n+]2C)c(C)n1-c1ccccc1.Cc1cc(/C=C/c2ccc3cc(N(C)C)ccc3[n+]2C)c(C)n1-c1ccccc1.O=C([O-])c1cc2ccccc2c(Cc2c(O)c(C(=O)[O-])cc3ccccc23)c1O [PYRVINIUM PAMOATE] | -0.3469 |
| CC(C)NC[C@@H](O)c1ccc(O)c(O)c1.O=C(O)C(O)C(O)C(=O)O | 0.1733 |
| C=C1CC[C@@]2(O)[C@H]3Cc4ccc(O)c5c4[C@@]2(CCN3CC2CC2)[C@H]1O5.Cl [NALMEFENE HYDROCHLORIDE] | 1.653 |
| Cl.Cl.NCCc1cc[nH]n1 | 0.03591 |
| CC/C(=C(\c1ccccc1)c1ccc(OCCN(C)C)cc1)c1ccccc1.O=C(O)CC(O)(CC(=O)O)C(=O)O [TAMOXIFEN CITRATE] | -0.1208 |
| C[C@]12CCC(=O)C=C1CC[C@@H]1[C@@H]2C(=O)C[C@]2(C)C(=O)CC[C@@H]12 [ADRENOTERONE] | 0.3653 |
| C[C@]12CC[C@@H]3c4ccc(O)cc4CC[C@H]3[C@@H]1CC[C@@H]2O [ESTRADIOL] | 0.3797 |
| CNCC(O)c1ccc(O)c(O)c1.Cl (stereo not given) [RACEPINEPHRINE HYDROCHLORIDE] | 0.3358 |

| Compound | Inhibition index |
| --- | --- |
| Nc1ccc(S(=O)(=O)[N-]c2cnc3ccccc3n2)cc1.[Na+] [SULFAQUINOXALINE SODIUM] | -0.000446 |
| CC1=C(C(=O)O)N2C(=O)[C@@H](NC(=O)[C@H](N)c3ccc(O)cc3)[C@H]2SC1 [CEFADROXIL] | 0.02715 |
| Cl.O=C1CC2(CCCC2)CC(=O)N1CCCCN1CCN(c2ncccn2)CC1 [BUSPIRONE HYDROCHLORIDE] | 1.176 |
| CC(C)(C)NC[C@H](O)COc1cccc2c1CCCC2=O.Cl [LEVOBUNOLOL HYDROCHLORIDE] | 0.5259 |
| C[C@]12CC[C@@H]3c4ccc(O)cc4CC[C@H]3[C@@H]1CCC2=O [ESTRONE] | 0.9303 |
| CO[C@@H]1[C@@H](O[C@@H]2O[C@H](C)[C@@H](O[C@H]3C[C@@](C)(O)[C@@H](OC(=O)CC(C)C)[C@H](C)O3)[C@H](N(C)C)[C@H]2O)[C@@H](CC=O)C[C@@H](C)[C@@H](O)/C=C/C=C/C[C@@H](C)OC(=O)C[C@H]1OC(C)=O [JOSAMYCIN] | 0.1589 |
| C[C@H]1O[C@H](O[C@H]2[C@H](O)[C@@H](O)[C@@H](O[C@H]3[C@H](O)[C@@H](O)C(O)O[C@@H]3CO)O[C@@H]2CO)[C@H](O)[C@@H](O)[C@@H]1N[C@H]1C=C(CO)[C@@H](O)[C@H](O)[C@H]1O (stereo not given in full) [ACARBOSE] | 0.004156 |
| CCOC(=O)[C@H](CCc1ccccc1)N[C@@H](C)C(=O)N1[C@H](C(=O)O)C[C@H]2CCCC[C@@H]21 [TRANDOLAPRIL] | 0.1383 |
| Cl.N[C@@H]1CCCCN(c2c(F)cc3c(=O)c(C(=O)O)cn(C4CC4)c3c2Cl)C1 [BESIFLOXACIN HYDROCHLORIDE] | 0.08463 |
| CCSc1ccc2c(c1)N(CCCN1CCN(C)CC1)c1ccccc1S2.O=C(O)/C=C\C(=O)O | -0.4349 |
| C=C[C@H]1CN2CC[C@H]1C[C@H]2[C@H](OC(=O)OCC)c1ccnc2ccc(OC)cc12 [QUININE ETHYLCARBONATE] | 0.6435 |
| CCN(CC)Cc1cc(Nc2ccnc3cc(Cl)ccc23)ccc1O.Cl.Cl.O.O [AMODIAQUINE HYDROCHLORIDE] | 0.1282 |
| COc1cccc2c1C(=O)c1c(O)c3c(c(O)c1C2=O)C[C@@](O)(C(=O)CO)C[C@@H]3O[C@H]1C[C@H](N)[C@H](O)[C@H](C)O1.Cl [DOXORUBICIN HYDROCHLORIDE] | -0.06911 |
| CC(C)(O/N=C(\C(=O)N[C@@H]1C(=O)N2C(C(=O)[O-])=C(C[n+]3ccccc3)CS[C@H]12)c1csc(N)n1)C(=O)O.O.O.O.O.O | 0.06868 |
| C[C@@H]1C[C@H]2[C@@H]3C[C@H](F)C4=CC(=O)C=C[C@]4(C)[C@@]3(Cl)[C@@H](O)C[C@]2(C)[C@H]1C(=O)COC(=O)C(C)(C)C [CLOCORTOLONE PIVALATE] | 0.111 |
| CC(C)(C(=O)O)c1ccc(C(O)CCCN2CCC(C(O)(c3ccccc3)c3ccccc3)CC2)cc1.Cl (stereo not given) [FEXOFENADINE HYDROCHLORIDE] | 0.6767 |
| C=C[C@H]1CN2CC[C@H]1C[C@@H]2[C@@H](O)c1ccnc2ccc(OC)cc12.Cl.O | 1.411 |
| CCCCOc1ccc(OCCCN2CCOCC2)cc1.Cl [PRAMOXINE HYDROCHLORIDE] | 0.1376 |
| C[C@]12CC[C@H](O)CC1=CC[C@@H]1[C@@H]2CC[C@]2(C)C(=O)CC[C@@H]12 [PRASTERONE] | 0.9295 |
| CCOc1nc2cccc(C(=O)O)c2n1Cc1ccc(-c2ccccc2-c2nnn[nH]2)cc1 | 1.166 |
